We go through eight compounds from PubChem BioAssay (NCI).

Compounds without any hit were thinned out: in the full panel of roughly 83,000, 20% have a hit.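 Single-concentration screen, 48 h exposure, 96-well plates. Endpoint: percent growth. Below 10 = active.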 Unmarked numbers belong to inactive results. Activity calls are given as the source filed them.

What all share (test): NCI-60 one-dose screen, 48 h (100 = growth as untreated, 0 = no growth, -100 = all killed)
Common to all, as to conditions: 10 µM unless noted

Experiment [1] relates to NCI-H23 lung.
The subject of experiment [2] is NCI-H226 lung.
Experiment [3] concerns NCI-H322M lung.
Experiment [4] deals with HOP-62 NSCLC.
Experiment [5] has as its system NCI-H460 lung.
Experiment [6] has as its system HOP-92 NSCLC.
For experiment [7], the system named is NCI-H522 lung.
Experiment [8] concerns A549/ATCC NSCLC.
Experiment [9] has as its system 786-0 renal.
Experiment [10] has as its system COLO 205 colon.
In experiment [11] the test system is DU-145 prostate.
Experiment [12] relates to K-562 leukemia.
The subject of experiment [13] is MALME-3M melanoma.
Experiment [14] relates to MDA-MB-231 breast.
The subject of experiment [15] is RXF 393 renal.
For experiment [16], the system named is SF-268 CNS.
In experiment [17] the test system is SF-295 CNS.
Experiment [18] relates to SF-539 CNS.
The subject of experiment [19] is UACC-257 melanoma.
In experiment [20] the test system is M14 melanoma.

On to `COc1cc(C(=O)NNC(=O)c2ccccc2O)cc(OC)c1OC`, for which the growth is 101% in [1]; 96.8% in experiment [2]; 93.5% in experiment [3]; 99.7% in [4]; 102% in [5]; 83% in experiment [6]. The growth in experiment [7] was 61.9%; in experiment [8], 82.9%; in experiment [9] it was 97.6%; in experiment [10], 94.3%; in [11], 104%; in experiment [12] it was 95.7%. Also, the growth in experiment [13] is 103%; in experiment [14], 87.5%; in experiment [15], 99%; in experiment [16], 98.1%; in [17], 98.2%; in experiment [18], 98.5%. Further, the growth was 72.4% in [19] and 109% in experiment [20].
As for `CCCCC(=O)Nc1nc2ccc(SCCC)cc2s1`, the growth in experiment [1] is 68.5%; in [2] it was 49.7%; in [3] it was 82.4%; in experiment [4] it was 51.8%; in experiment [5] it was 32%; in experiment [6] it was 20.8%. Further, the growth in experiment [7] was 28.8%; in [8], 35.8%; in experiment [9] it was 65%; in [10], 51.6%; in [11] it was 67.4%; in experiment [12], 16.5%. Besides, the growth in experiment [13] was 50%; in [14] it was 51.9%; in experiment [15], 45.9%; in experiment [16] it was 61.6%; in experiment [17], 45.1%; in experiment [18], 50.5%. The growth in experiment [19] is 66.8%; in experiment [20] it was 37.3%.
Regarding `Nc1nc(Cl)cc(NCCCCNc2cc(Cl)nc(N)n2)n1`, the growth in experiment [1] is 102%; in [2], 109%; in [3], 87.1%; in experiment [4] it was 107%; in experiment [5], 121%; in [6] it was 74.3%. The growth in [7] is 83.8%; in [8], 108%; in [9], 108%; in experiment [10] it was 105%; in experiment [11], 104%; in [12], 101%. Further, the growth in [13] is 145%; in experiment [14] it was 114%; in experiment [15], 123%; in [16] it was 112%; in [17] it was 121%; in experiment [18] it was 96.5%. The growth in experiment [19] was 105%; in experiment [20] it was 117%.
Turning to `COc1cc(CN(c2ccc(Cl)cc2)C2OC(=O)c3ccccc32)cc(OC)c1OC` (stereo not given), the growth in experiment [1] was 77.2%; in experiment [2], 78.9%; in experiment [3] it was 88.8%; in experiment [4] it was 44.8%; in [5], 57.4%; in experiment [6] it was 69.1%. For the same compound, the growth was 35% in [7]; 39.7% in [8]; 71% in experiment [9]; 61.9% in experiment [10]; 83.7% in [11]; 15.8% in experiment [12]. The growth in [13] is 64.3%; in experiment [14] it was 67.1%; in [15], 82.7%; in experiment [16], 67.8%; in [17] it was 71.5%; in [18], 60.2%. Moreover, the growth in experiment [19] is 74.7%; in experiment [20], 34.8%.
For `COc1cc(-c2nc3sc(C)cn3c2/C=C2\C(=O)Nc3ccccc32)c(Br)c(OC)c1OC`, the growth was 74.4% in [1]; 80.1% in experiment [2]; 55.8% in [3]; 26% in experiment [4]; 8.76% (active) in [5]; 44.2% in experiment [6]. Further, the growth in [7] is -10.6% (active); in [8], 50.3%; in experiment [9] it was 22.9%; in experiment [10], 52.7%; in experiment [11], 46.9%; in experiment [12] it was 9.97% (active). Also, the growth in [13] was 26.3%; in [14], 79.4%; in experiment [15], 13.4%; in [16], 54.1%; in experiment [17] it was 21.8%; in [18], 11.8%. Further, the growth in experiment [19] was 79.4%; in [20], 22.2%.
Take `ClC1c2ccccc2CCc2ccccc21`: the growth is 89.2% in [1]; 96.7% in experiment [2]; 94.1% in experiment [3]; 90% in experiment [4]; 114% in experiment [5]; 82.7% in experiment [6]. Besides, the growth is 76.6% in experiment [7]; 93.4% in [8]; 93.5% in experiment [9]; 96.5% in [10]; 120% in [11]; 109% in [12]. The growth is 90.6% in experiment [13]; 104% in [14]; 111% in experiment [15]; 99.3% in [16]; 106% in experiment [17]; 95% in [18]. The values for the growth in experiment [19] and in experiment [20] were 88.8% and 99.2%, respectively.
On to `O=C(NCCNc1nccc(-c2c(-c3cccc(O)c3)nc3sccn23)n1)c1cccc(C(F)(F)F)c1`, for which the growth is 81% in experiment [1]; 88.5% in experiment [2]; 103% in [3]; 114% in experiment [4]; 85.7% in [5]; 83.8% in experiment [6]. In addition, the growth in [7] is 48.5%; in [8], 71.3%; in [9] it was 89.3%; in experiment [10] it was 71.1%; in experiment [11] it was 91.4%; in experiment [12], 56.2%. The growth in experiment [13] is 0.753% (active); in experiment [14] it was 76.2%; in [15], 79.9%; in experiment [16], 86.7%; in [17], 69.6%; in [18] it was 100%. Besides, the figures for the growth in [19] and in experiment [20] were 14.4% and 17.5%, respectively.
For `COc1ccc(-c2nnc(NC(=O)CN3CCN(c4cc5c(cc4F)c(=O)c(C(=O)O)cn5C4CC4)CC3)s2)cc1OC`, the growth was 96.3% in [1]; 87.8% in [2]; 98.2% in experiment [3]; 95.6% in experiment [4]; 101% in experiment [5]; 106% in experiment [6]. For the same compound, the growth in experiment [7] was 89.1%; in experiment [8], 100%; in experiment [9], 88.1%; in [10], 104%; in [11] it was 113%; in experiment [12] it was 89.9%. Further, the growth in experiment [13] was 98.9%; in [14], 102%; in experiment [15], 105%; in experiment [16] it was 97.7%; in [17], 103%; in [18], 96.8%. For the same compound, the figures for the growth in experiment [19] and in experiment [20] were 98% and 97.7%, respectively.
